Rows were chosen to be rich in hits. Some 6.9% of all compounds tested hit in one or more screens of this group.
CSC inhib – cancer stem cell viability inhibitors, primary screen, luminescence; cancer stem cell-like cells viability; inhibition, % at 7.5 µM; 300,000 tested, 1.1% active; AID 2717, 2010; in the data active = inhibition above about 75%; tested in HMLE shEcad cells
Mdm2 MdmX PPI – inhibitors of human Mdm2-MdmX association, primary screen, cell-based, luminescence, split luciferase, SaOS-2, uHTS | SaOS-2 split-luciferase Mdm2/MdmX complementation | inhibition, % at 8 µM | 330,000 tested, 3% active;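 active = inhibition of at least 50% at 8 µM in the primary screen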
Target sequence (O15151 whole entry, looked up): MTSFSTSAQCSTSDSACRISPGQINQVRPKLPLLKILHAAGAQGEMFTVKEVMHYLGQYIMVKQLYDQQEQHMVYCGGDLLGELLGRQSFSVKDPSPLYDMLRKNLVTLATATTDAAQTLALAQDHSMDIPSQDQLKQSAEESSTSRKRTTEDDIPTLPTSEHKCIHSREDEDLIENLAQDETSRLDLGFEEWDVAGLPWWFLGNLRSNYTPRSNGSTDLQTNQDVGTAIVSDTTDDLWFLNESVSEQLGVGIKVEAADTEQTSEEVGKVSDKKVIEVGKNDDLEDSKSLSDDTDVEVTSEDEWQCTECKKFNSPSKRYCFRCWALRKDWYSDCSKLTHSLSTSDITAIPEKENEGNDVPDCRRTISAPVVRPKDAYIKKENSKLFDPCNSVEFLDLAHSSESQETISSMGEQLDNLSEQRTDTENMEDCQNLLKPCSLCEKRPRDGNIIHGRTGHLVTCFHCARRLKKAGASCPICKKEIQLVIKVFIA
Target sequence (Q00987 whole entry, looked up): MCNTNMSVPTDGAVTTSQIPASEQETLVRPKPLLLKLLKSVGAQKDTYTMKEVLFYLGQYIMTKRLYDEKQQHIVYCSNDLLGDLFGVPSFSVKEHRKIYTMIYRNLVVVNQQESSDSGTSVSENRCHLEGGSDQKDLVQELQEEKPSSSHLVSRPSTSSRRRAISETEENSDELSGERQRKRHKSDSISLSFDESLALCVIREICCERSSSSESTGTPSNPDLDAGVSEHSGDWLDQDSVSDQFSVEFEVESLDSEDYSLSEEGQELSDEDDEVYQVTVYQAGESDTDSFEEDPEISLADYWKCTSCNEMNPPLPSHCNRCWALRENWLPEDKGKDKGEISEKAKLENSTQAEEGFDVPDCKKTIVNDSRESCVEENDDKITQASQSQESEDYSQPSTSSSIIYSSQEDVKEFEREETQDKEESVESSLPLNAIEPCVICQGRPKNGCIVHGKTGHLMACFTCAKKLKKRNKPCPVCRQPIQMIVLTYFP
GRIN3A LBD mod – binders of NR3A ligand-binding domain, primary screen, biophysical, differential scanning fluorimetry, uHTS. Glutamate receptor ionotropic, NMDA 3A (GRIN3A) ligand-binding domain. NR3A LBD differential scanning fluorimetry, Tm shift; 0% = protein alone, 100% = glycine-bound protein. Tm shift relative to glycine control, % at 25 µM. 340,000 tested, 2.5% active;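 active = melting temperature shift of at least 10% of the positive control shift, at one fixed dose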
SKKanGAS inh – S. pyogenes SKKanGAS growth inhibitors in kanamycin, primary screen, streptokinase expression inhibitor project, SKKanGAS strain, BacTiter-Glo luminescence; 300,000 tested, 1.3% active; inhibition, % at 7.5 µM; 6 h; AID 1662, 2009;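 active = mean replicate score, as percent of positive control median, at least 50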;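 also: strain carries kanamycin resistance gene driven by streptokinase promoter and grows in 40 µg/ml kanamycin; loss of luminescence reflects streptokinase promoter inhibition or plain growth inhibition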
MPTP inh – mitochondrial permeability transition pore inhibitors, primary screen, biochemical, isolated mouse mitochondria, absorbance; 360,000 tested, 1.4% active; inhibition, % at 10 µM; Ca2+ swelling absorbance, 30 min;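 active = inhibition of 50% or more, scaled per plate between neutral and stimulator controls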
Beta apoptosis – inhibitors of cytokine-induced beta cell apoptosis, primary screen, luminescence; INS-1E cytokine-induced death, ATP luminescence, 48 h; percent of positive-control rescue, neutral wells zero; protection from apoptosis, % (concentration not given with the values); 300,000 tested, 0.8% active;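 active = Every replicate reaches about 75%, or at least half do and their mean reaches it too, limit read from the data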;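 also: higher means more ATP so stronger rescue from cytokine killing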
Of the large screens only hits and unclear results are named; the others gave an inactive call.

COc1ccc(-c2csc(NC(=O)Nc3ccccc3)n2)cc1	GRIN3A LBD mod 26
Cc1ccccc1S(=O)(=O)N1CCN(C)CC1	none
CC(C)=CCC[C@](C)(O)C1CC[C@]2(C)C1C(O)CC1[C@@]3(C)CCC(O)C(C)(C)C3C(O[C@@H]3OC(CO)C(O)C(O)C3O[C@@H]3OC(C)C(O)C(O)C3O)C[C@]12C (stereo partly drawn)	GRIN3A LBD mod 10 (no result: SKKanGAS inh)
CC(=O)Nc1ccc(NCC(=O)c2ccccc2)cc1	none
N=c1ccn(Cc2ccc(Cl)cc2Cl)cc1	Beta apoptosis 103
CCNc1nn2ccccc2c1/C=C(\C#N)C(=O)OCC	none (no result: Beta apoptosis)
CC(C)c1ccc(NC(=S)N2CCN(S(=O)(=O)c3ccccc3)CC2)cc1	none
CCN(CC)c1ncnc2c1ncn2[C@H]1CN(C2CCCC2)C[C@@H](CO)O1	none (no result: CSC inhib, Mdm2 MdmX PPI, GRIN3A LBD mod, SKKanGAS inh, Beta apoptosis)
O=c1cc(-c2ccc(O)c(O)c2)oc2cc(O)c([C@@H]3O[C@H](CO)[C@@H](O)[C@H](O)[C@H]3O)c(O)c12	GRIN3A LBD mod 19 (no result: SKKanGAS inh)
COc1ccc(C(=O)NCc2ccc3c(c2)OCO3)cc1S(=O)(=O)N1CCCC1	none (no result: CSC inhib, SKKanGAS inh, Beta apoptosis)
COc1ccc(NC(=O)CSc2nnc(C)n2N)cc1S(=O)(=O)N1CCCCC1	none (no result: CSC inhib, SKKanGAS inh)
C=CCOC(=O)C1=C(C)NC(SCC)=C(C#N)C1c1ccc(Cl)cc1 (stereo not drawn)	SKKanGAS inh 76
O=C(Nc1ccc(F)c(Cl)c1)c1nsc(Cl)c1Cl	GRIN3A LBD mod 15
Cc1ccc(S(=O)(=O)Nc2ccc(NC(=O)c3cccnc3)cc2)cc1	none
O=C(COC(=O)c1ccc(O)cc1O)Nc1ccc2ccccc2c1	GRIN3A LBD mod 14 (no result: SKKanGAS inh)
Cc1ccc(-n2nnnc2Sc2ccc(S(=O)(=O)NCCN(C)C)cc2[N+](=O)[O-])cc1	CSC inhib 99 (no result: Mdm2 MdmX PPI)
CCC(=O)N1CCc2cc(Br)cc(S(=O)(=O)CC(=O)OC)c21	GRIN3A LBD mod 14
CCCOc1cccc(-c2cc(C(=O)N/N=C/c3ccccn3)c3ccccc3n2)c1	SKKanGAS inh 92
O=C(CNc1cccc(C(F)(F)F)c1)N/N=C/c1ccccc1C(=O)O	none
CCC(=O)Nc1cccc(NC(=S)NC(=O)c2ccccc2Cl)c1	GRIN3A LBD mod 17
O=C(Nc1cccc(Cl)c1)NC1CCS(=O)(=O)C1 (stereo not drawn)	none
Cc1ccc(S(=O)(=O)NCCC(=O)NC2CC2)cc1	none
COc1cc(-c2nc3ccc(C)cn3c2NCc2ccccc2)ccc1SC1CCCCC1	Beta apoptosis 110
O=C(COC(=O)C1(c2ccc(F)cc2)CCCC1)NCc1ccc2c(c1)OCO2	GRIN3A LBD mod 16
Cc1cc(C(=O)N2CCCc3ccccc32)ccc1[N+](=O)[O-]	none
CNc1oc(-c2ccc(Cl)cc2)nc1P(=O)(c1ccccc1)c1ccccc1	CSC inhib 120
COc1ccc(CCNC(=S)NCCc2ccc(OC)c(OC)c2)cc1OC	GRIN3A LBD mod 27
Cc1ccc(-c2csc(-c3c[nH]c4ccccc34)n2)c(C)c1	CSC inhib 99, GRIN3A LBD mod 24, SKKanGAS inh 92
CN1CCN(C2Cc3cc(F)ccc3Sc3ccc(Cl)cc32)CC1 (stereo not drawn)	none
CN(C(=O)c1cccc(NC(=O)Cc2ccc(NC(=O)C3CCN(S(=O)(=O)c4cccc([N+](=O)[O-])c4)CC3)cc2)c1)C1CCCCC1	none (no result: CSC inhib, Mdm2 MdmX PPI, SKKanGAS inh, Beta apoptosis)
O=C(N/N=C\C=C\c1ccco1)c1cc(-c2ccc3ccccc3c2)n[nH]1	GRIN3A LBD mod 15
O=C(O)C(Cc1ccccc1)N1C(=O)c2c(Cl)c(Cl)c(Cl)c(Cl)c2C1=O (stereo not drawn)	GRIN3A LBD mod 11 (no result: Beta apoptosis)
Cc1ccc(C(=O)N2CCN(C)CC2)cc1[N+](=O)[O-]	none
CCN(CC)C(=O)Nc1cnc2ccccc2c1	none (no result: CSC inhib)

Screens from PubChem BioAssay.
